From PubChem BioAssay AID463213 (Sanford-Burnham Center for Chemical Genomics, 2010)
About 4,100 (55%) of roughly 7,400 compounds were called active.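 Rule for the calls: active = inhibition of yeast growth at or above a set limit in either of two repeat tests at 20 µM; inactive = the rest.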 The set was probably picked from earlier hits. A selection follows.

Test: tim10-1 ts yeast growth inhibition, retested – single concentration, luminescence, S. cerevisiae, confirmation (AID 463213);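 note: tim10-1 mutant grown at permissive 25 °C to find synthetic lethal compounds; 0% = DMSO yeast wells and 100% = medium wells without yeast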
Conditions: S. cerevisiae tim10-1 ts strain growth, BacTiter-Glo, 24 h; at 20 µM; stronger effect = higher value

inhibition, active:
CN(C(=O)CC(NC(=O)c1ccccc1)(c1ccccc1)c1ccccc1)c1ccccc1 31.1%, N/C(=N\OC(=O)CCc1ccccc1)c1ccc(Cl)cc1 57.7%, Cc1cccc(NC(=S)NCc2ccc3[nH]c4c(c3c2)CCCC4)c1 35.3%, N/C(=N\OC(=O)Nc1ccc(Cl)c(Cl)c1)c1ncc(C(F)(F)F)cc1Cl 67.4%, c1ccc(-c2nnc3n2NC(c2ccc4c(c2)OCO4)S3)cc1 (stereo not drawn) 34%, Cc1ccc(Oc2cnn(-c3ccccc3)c(=O)c2Br)cc1 41.2%, Nc1ccccc1SC(C[N+](=O)[O-])c1ccccc1 (stereo not drawn) 47.1%, COc1ccc(Oc2cn[nH]c2-c2ccc(OC)cc2O)cc1 39.3%, O=C(NCCc1ccc(F)cc1)c1ccc(S(=O)(=O)N2CCCCC2)cc1 43.5%, Cc1ccccc1OCC(=O)Nc1ccc(N2CCN(C(=O)C(C)C)CC2)c(Cl)c1 66.9%, O=C(NNc1c2ccccc2nc2ccccc12)c1cc2ccccc2cc1O 40.6%, CCCc1[nH]nc2c1C(c1ccc(Br)s1)C(C#N)=C(N)O2 (stereo not drawn) 79.5%, CC(C)NC(=O)/C(C#N)=C\c1ccc(N(C)C)c(Br)c1 46.5%, FC(F)(F)Oc1ccc(NC(=S)NCc2ccccc2)cc1 47%, Cc1ccc(SC(CC(=O)c2ccc(C(C)(C)C)cc2)C(=O)O)cc1 (stereo not drawn) 38.5%, Cc1oc2c(c1C(=O)N1CCOCC1)C(=O)c1ccccc1C2=O 27.7%, CCCCCCCCn1c2c(c(=N)c3c1CCC3)CCCC2 30.4%, O=C(/C(=C/c1cccc(Cl)c1)c1nc2ccccc2[nH]1)c1ccccc1 38.7%, CN(C)CCCN(C(=O)c1ccc(S(=O)(=O)N2CCCc3ccccc32)cc1)c1nc2ccc(F)cc2s1 44.5%, CCN1CCN(C(c2cccnc2)c2cc(Cl)c3cccnc3c2O)CC1 (stereo not drawn) 34%, O=C(c1ccccc1)N1CCC(CC2CC(c3ccc(Cl)cc3)=NO2)(C(=O)NCC2CCCCC2)CC1 (stereo not drawn) 34%, CC1CCc2c(sc3nc4n(c(=O)c23)CCS4)C1 (stereo not drawn) 37.5%, O=C(CSC(=S)N1CCOCC1)c1cc(Br)cc(Br)c1O 46%, O=C(O/N=C(/c1ccccc1)c1ccncc1)c1ccccc1[N+](=O)[O-] 35.3%, O=C(Cc1ccc(Cl)c(Cl)c1)Nc1ccc(SC(F)F)cc1 35.9%, NS(=O)(=O)c1ccc(NC(=S)Nc2ccc(Br)c(Cl)c2)cc1 41.2%, Cc1nonc1C1CCCN1C(=O)c1cc(COc2cccc(C(F)(F)F)c2)on1 (stereo not drawn) 41.6%, Cc1ccc(Nc2nc(-c3ccc(O)cc3O)cs2)nc1 27.6%, CC(=NCc1ccc2c(c1)OCO2)C1=C(O)c2ccccc2C1=O 40.3%, CCc1ccc(-c2cc(C(=O)NCc3ccco3)c3ccccc3n2)s1 32.3%, COc1ccc(-n2cc(-c3ccccc3)c3c(=S)nc[nH]c32)cc1 34.4%

inhibition, inactive:
Cc1ccc(/C(N)=N/OC(=O)COc2ccc(Cl)c(C)c2)cc1 29.1%, CCn1nc(C)c(NC(=O)/C=C/c2ccc(OC)c(COc3ccc(Br)cc3)c2)c1C 19.9%, CCOC(=O)c1c(CN2CCOCC2)n(-c2ccccc2)c2ccc(O)cc12 22.6%, Nc1ccc(-c2nnc(-c3ccc(-c4ccccc4)cc3)o2)cc1 25.1%, COC(=O)CCc1sc(Nc2ccc(Br)cc2)nc1-c1ccc(OC)cc1 19.9%, N#C/C(=C\c1cccnc1)C(=O)Nc1ccc(SC(F)F)cc1 17.2%, COc1ccc2nc(NC(=O)[C@@H]3CCCN3C(=O)c3cccs3)sc2c1 19.9%, Clc1ccccc1CSc1nnc(-c2ccco2)c(-c2ccco2)n1 27.3%, COc1ccccc1C1C(C#N)=C(N)Oc2c1c(-c1ccccc1)nn2-c1ccccc1 (stereo not drawn) 21.8%, Cc1cc(Br)ccc1NC(=O)c1sc2ncn(CC(=O)N3CCN(c4ccccn4)CC3)c(=O)c2c1C -10.2%, COc1cc(N=Cc2c(O)[nH]c3ccccc23)cc(OC)c1OC 20.7%, CCOC(=O)C1(S(=O)(=O)c2ccccc2)CCN(Cc2ccccc2)CC1 14.3%, CSc1nnc2ccc(-c3ccc(C)cc3)nn12 24.9%, COc1ccccc1NC(=O)C1=C(C)Nc2nnnn2C1c1cccc(Br)c1 (stereo not drawn) 28.7%, CCC(=O)Nc1nc2ccccc2n1Cc1ccccc1C 18%, COc1ccc2nc(Nc3nc4cc5c(cc4s3)OCCO5)sc2c1 1.5%, CCc1ccc(C(=O)NC(=S)Nc2ccccc2N2CCOCC2)cc1 17.1%, Cc1cccc(CN2CCC(CNC(=O)Nc3ccc(F)c(Cl)c3)CC2)c1 14.9%, Clc1ccc(C2CC(c3cccs3)n3ncnc3N2)cc1Cl (stereo not drawn) 18%, COc1ccccc1N1CCN(C(=O)c2cc(=O)c3cc(C)cc(C)c3o2)CC1 24.9%, CCc1ccc(-c2cc3c(=O)n(CC(=O)NCCCN4CCN(Cc5ccccc5)CC4)nc(C)n3n2)cc1 -46.4%, S=c1[nH]c2ccccc2c2ccccc12 7.95%, Cc1ccc(S(=O)(=O)NC(C(=O)N2CCOCCOCCOCCOCC2)c2ccccc2)cc1 (stereo not drawn) 0.85%, Fc1ccc(N2CCN(Cc3cnc(Oc4ccc(Br)cc4)s3)CC2)cc1 28.4%, Cc1ccccc1CC1(CO)CCCN(C(=O)c2cc(-c3ccccc3)no2)C1 (stereo not drawn) 21.1%, CN=c1scc(-c2cc(OC)ccc2OC)n1/N=C/c1c(C)[nH]c2ccccc12 19.1%, COc1ccc2c(c1)cc1n2CCN=C1NN 27.9%, CCOC(=O)C1Cn2c(nc3c(c2=O)C(C)(CC)Cc2ccccc2-3)S1 (stereo not drawn) 10%, COc1ccc(CCNCc2c(-c3ccccc3)n(C)c3ccccc23)cc1 19.6%, S=C(NCc1ccc(Cl)cc1)NC12CC3CC(CC(C3)C1)C2 3.55%, CCOc1ccccc1N1CCN(C(=O)c2ccc3[nH]c(C)c(C)c3c2)CC1 16.4%, Cc1cccc(NC(=S)N2CCC(c3nc4ccccc4s3)CC2)c1 30.5%
